Inconclusive results are not listed. Unmarked numbers belong to inactive results. The source made the active and inactive calls. Calls come from the whole dose curve; as a rule, active = well fitted inhibition curve with a large enough effect; inconclusive = small, poorly fitted or top-dose-only effect, or effect the other way; inactive = flat fitted curve, though single readings scatter.
Molecular target: ATP-dependent 6-phosphofructokinase (Trypanosoma brucei brucei) (UniProt O15648)
Test: qHTS Assay to Find Inhibitors of T. brucei phosphofructokinase: hit validation (AID 492961);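 note: luminescence reports ADP formed as PFK phosphorylates fructose-6-phosphate with ATP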
Conditions: T. brucei PFK, ADP-Glo luminescence; series mostly up to 51.4 µM; activity change, negative = inhibition: at the top concentration
In short: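 Measures ADP output of PFK (1.25 nM) at 0.1 mM ATP, 0.5 mM F6P, pH 8.0 TEA buffer with 5 mM MgCl2. No-enzyme wells define full inhibition; uninhibited enzyme wells define zero.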
% is set by controls: 0 for no effect and ±100 for the full control effect.

Sequence of ATP-dependent 6-phosphofructokinase (Trypanosoma brucei brucei) (O15648 whole entry, looked up): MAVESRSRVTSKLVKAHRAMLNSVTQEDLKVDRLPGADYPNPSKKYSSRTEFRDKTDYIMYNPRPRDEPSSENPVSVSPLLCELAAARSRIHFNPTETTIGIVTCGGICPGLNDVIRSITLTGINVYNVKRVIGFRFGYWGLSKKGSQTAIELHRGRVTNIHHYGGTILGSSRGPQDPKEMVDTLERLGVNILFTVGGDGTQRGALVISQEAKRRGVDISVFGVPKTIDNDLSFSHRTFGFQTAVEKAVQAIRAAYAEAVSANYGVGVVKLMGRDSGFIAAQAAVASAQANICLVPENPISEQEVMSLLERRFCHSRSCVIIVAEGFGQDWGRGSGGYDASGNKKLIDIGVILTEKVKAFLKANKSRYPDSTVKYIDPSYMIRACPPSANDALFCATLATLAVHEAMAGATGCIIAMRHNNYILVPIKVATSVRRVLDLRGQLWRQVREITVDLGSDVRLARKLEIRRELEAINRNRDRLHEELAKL

Structure (SMILES) | activity change, negative = inhibition | Potency
CCCCCCCCCCCCCCCCCCOCC(O)CO (stereo not given) | 2.37% | 
CC(=O)Nc1ccc(/C=N/NC(N)=S)cc1 |  | inactive
CC12CCC(CC1)C(C)(C)O2 | -7.84% | 
CC(C)(C)C(=O)NCCCC(=O)O | -9.41% | 
Cc1cc(C(C#N)c2ccc(Cl)cc2)c(Cl)cc1NC(=O)c1cc(I)cc(I)c1O (stereo not given) | -1.86% | 
CCCCN1CCCC[C@H]1C(=O)Nc1c(C)cccc1C | 5.96% | 
COc1cc(C)c(Cc2cnc(N)nc2N)cc1OC | 19.2% | 
O=C(O)c1ccccn1 | 0.96% | 
COc1ccc2c(c1)C(=O)N(CCc1ccc(S(=O)(=O)NC(=O)NC3CCCCC3)cc1)C(=O)C2(C)C | 10.5% [at 24.3 µM] | 
CCCCN(CCCC)CC(O)c1cc(Cl)cc2c1-c1ccc(Cl)cc1/C2=C/c1ccc(Cl)cc1 (stereo not given) | 0% | 
[O-][n+]1cccc(CO)c1 | 5.97% | 
O=C(O)CC(O)C(=O)O (stereo not given) | 2.45% | 
O=C1OC(OC(=O)c2cccnc2Nc2cccc(C(F)(F)F)c2)c2ccccc21 (stereo not given) | 15.4% | 
N[C@@H](CSCCCO)C(=O)O | 9.99% | 
CC(=O)c1ccc2c(c1)N(CCCN(C)C)c1ccccc1S2 | 6.21% [at 24.3 µM] | 
O=C(O)[C@@H]1CSCN1 | -19% | 
CN(C)CCN(Cc1ccccc1)c1ccccn1 | 10.1% | 
CCCCN(CCCC)CCCOC(=O)c1ccc(N)cc1 | 1.47% [at 24.3 µM] | 

Structure (SMILES) | activity change, negative = inhibition | Potency
CCN(CC)CCSC(=O)C(c1ccccc1)c1ccccc1 |  | inactive
CN1CCCCC1CCN1c2ccccc2Sc2ccc(S(C)=O)cc21 (stereo not given) | -7.01% | 
COc1cc(C(=O)N2CCOCC2)cc(OC)c1OC |  | inactive
Cc1cc2c(cc1S(N)(=O)=O)S(=O)(=O)CCC2 | -8.24% [at 24.3 µM] | 
Cc1cc(O)cc2c1O[C@](C)(CCC[C@H](C)CCC[C@H](C)CCCC(C)C)CC2 | 0% | 
NC(CSCC(=O)O)C(=O)O (stereo not given) | 0% | 
NS(=O)(=O)c1cc2c(cc1Cl)NC(CSCc1ccccc1)=NS2(=O)=O | -1.37% [at 24.3 µM] | 
NCC(=O)CCC(=O)O | 8.94% | 
Cc1cccc(C)c1NC(=O)CN(CC(=O)O)CC(=O)O | 6.92% | 
CCN(CC)CCNC(=O)c1c(C)[nH]c(/C=C2\C(=O)Nc3ccc(F)cc32)c1C | 3.4% | 
O=C(O)c1ccccc1O | 10.2% | 
CC1(C)[C@@H]2CC[C@@]1(C)C(=O)C2 | 1.93% | 
Cn1c(=O)c2c(ncn2CC2OCCO2)n(C)c1=O | 2.05% | 
Nc1ccc(S(=O)(=O)NC(=O)c2ccccc2)cc1 | -1.77% [at 24.3 µM] | 
CCCCCCCCCCCCOS(=O)(=O)O | 2.49% | 
C[C@@H]1CN(c2c(F)c(F)c3c(=O)c(C(=O)O)cn(C4CC4)c3c2F)C[C@H](C)N1 | 6.54% | 
CC(C)(C)C(=O)C(Oc1ccc(Cl)cc1)n1ccnc1 (stereo not given) | 0% | 

From PubChem BioAssay (NCATS)
